Results filed as inconclusive are left out. Active and inactive are the calls of the source. The call rests on the fitted dose curve; in most records, active means well fitted cell-killing curve with a large enough effect; inconclusive means small, poorly fitted or top-dose-only effect, or effect the other way; inactive means flat fitted curve, though single readings scatter.
Key:
Test in all cases: Primary qHTS to identify gynecologic anti-cancer compounds using libraries of approved drugs and bioactive compounds (AID 1345084); further: nearly all actives have a fitted effect of over 55% in size
C33A = conditions: Gynecologic cancer cell panel viability, ATPlite luminescence, 48 h; series mostly up to 57.5 µM
Method in brief: (§1)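 Cell viability after 48 h drug treatment, ATPlite luminescence readout; five doses.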

CAOV3 = conditions: Gynecologic cancer cell panel viability, ATPlite luminescence, 48 h; series mostly up to 57.5 µM
Method in brief: as §1

CASKI = conditions: Gynecologic cancer cell panel viability, ATPlite luminescence, 48 h; series mostly up to 57.5 µM
Method in brief: as §1

Es-2 = conditions: Gynecologic cancer cell panel viability, ATPlite luminescence, 48 h; series mostly up to 57.5 µM
Method in brief: as §1

HeLa = conditions: Gynecologic cancer cell panel viability, ATPlite luminescence, 48 h; series mostly up to 57.5 µM
Method in brief: as §1

Hek293T = conditions: Gynecologic cancer cell panel viability, ATPlite luminescence, 48 h, control line for the selectivity index; series mostly up to 57.5 µM
Method in brief: as §1

JEG-3 = conditions: Gynecologic cancer cell panel viability, ATPlite luminescence, 48 h; series mostly up to 57.5 µM
Method in brief: as §1

OV90 = conditions: Gynecologic cancer cell panel viability, ATPlite luminescence, 48 h; series mostly up to 57.5 µM
Method in brief: as §1

PA-1 = conditions: Gynecologic cancer cell panel viability, ATPlite luminescence, 48 h; series mostly up to 57.5 µM
Method in brief: as §1

SKOV3 = conditions: Gynecologic cancer cell panel viability, ATPlite luminescence, 48 h; series mostly up to 57.5 µM
Method in brief: as §1

Tov-21-G = conditions: Gynecologic cancer cell panel viability, ATPlite luminescence, 48 h; series mostly up to 57.5 µM
Method in brief: as §1

Tov112D = conditions: Gynecologic cancer cell panel viability, ATPlite luminescence, 48 h; series mostly up to 57.5 µM
Method in brief: as §1
On the % scale 0 is the no-effect control and ±100 the full control effect; potency means the concentration at half of the fitted maximal effect.

O=C(CSc1nc2ccccc2c(=O)n1-c1ccccc1)Nc1ccc2c(c1)CCC2
inactive: Potency (C33A) | Potency (CAOV3) | Potency (CASKI) | Potency (Es-2) | Potency (HeLa) | Potency (Hek293T) | Potency (JEG-3) | Potency (OV90) | Potency (PA-1) | Potency (SKOV3) | Potency (Tov-21-G) | Potency (Tov112D)

CC(=O)OC[C@]12[C@H](OC(C)=O)[C@H](OC(=O)c3ccccc3)[C@@H]3[C@@H](OC(C)=O)[C@]1(OC3(C)C)[C@H](C)C[C@H](OC(C)=O)[C@@H]2OC(=O)c1ccccc1
inactive: Potency (C33A) | Potency (CAOV3) | Potency (CASKI) | Potency (Es-2) | Potency (HeLa) | Potency (Hek293T) | Potency (JEG-3) | Potency (OV90) | Potency (PA-1) | Potency (SKOV3) | Potency (Tov-21-G) | Potency (Tov112D)

O=C(NCCN1CCN(c2cccc3ccc(O)cc23)CC1)c1ccc(F)cc1
inactive: Potency (C33A) | Potency (CAOV3) | Potency (CASKI) | Potency (Es-2) | Potency (HeLa) | Potency (Hek293T) | Potency (JEG-3) | Potency (OV90) | Potency (PA-1) | Potency (SKOV3) | Potency (Tov-21-G) | Potency (Tov112D)

C=C(C(=O)O)[C@@H]1CC=C(CCC(C)=O)[C@@H](C)CC1
inactive: Potency (C33A) | Potency (CAOV3) | Potency (CASKI) | Potency (Es-2) | Potency (HeLa) | Potency (Hek293T) | Potency (JEG-3) | Potency (OV90) | Potency (PA-1) | Potency (SKOV3) | Potency (Tov-21-G) | Potency (Tov112D)

COc1ccc(NC(=O)C2C[C@H](C)CC[C@H]2C(C)C)cc1 (stereo not given in full)
inactive: Potency (C33A) | Potency (CAOV3) | Potency (CASKI) | Potency (Es-2) | Potency (HeLa) | Potency (Hek293T) | Potency (JEG-3) | Potency (OV90) | Potency (PA-1) | Potency (SKOV3) | Potency (Tov-21-G) | Potency (Tov112D)

NS(=O)(=O)c1ccc(NC(=O)Nc2ccc(F)cc2)cc1
inactive: Potency (C33A) | Potency (CAOV3) | Potency (CASKI) | Potency (Es-2) | Potency (HeLa) | Potency (Hek293T) | Potency (JEG-3) | Potency (OV90) | Potency (PA-1) | Potency (SKOV3) | Potency (Tov-21-G) | Potency (Tov112D)

COC(=O)/C=C/C=C/C(=O)OC1C=C2COC(=O)C2(O)C2(C)CCCC(C)(C)C12 (stereo not given)
inactive: Potency (C33A) | Potency (CAOV3) | Potency (CASKI) | Potency (Es-2) | Potency (HeLa) | Potency (Hek293T) | Potency (JEG-3) | Potency (OV90) | Potency (PA-1) | Potency (SKOV3) | Potency (Tov-21-G) | Potency (Tov112D)

C=C1CC[C@@H](O)[C@]2(C)CC[C@H]3C(=C)C(=O)O[C@@H]3[C@@H]12
inactive: Potency (C33A) | Potency (CAOV3) | Potency (CASKI) | Potency (Es-2) | Potency (HeLa) | Potency (Hek293T) | Potency (JEG-3) | Potency (OV90) | Potency (PA-1) | Potency (SKOV3) | Potency (Tov-21-G) | Potency (Tov112D)

CCC(C)c1ccc(NC(=O)Cn2cnc3c2c(=O)n(C)c(=O)n3C)cc1 (stereo not given)
inactive: Potency (C33A) | Potency (CAOV3) | Potency (CASKI) | Potency (Es-2) | Potency (HeLa) | Potency (Hek293T) | Potency (JEG-3) | Potency (OV90) | Potency (PA-1) | Potency (SKOV3) | Potency (Tov-21-G) | Potency (Tov112D)

CCC/C=C/C=C/C1CC(O)C2(O)C(=O)OCC12 (stereo not given)
inactive: Potency (C33A) | Potency (CAOV3) | Potency (CASKI) | Potency (Es-2) | Potency (HeLa) | Potency (Hek293T) | Potency (JEG-3) | Potency (OV90) | Potency (PA-1) | Potency (SKOV3) | Potency (Tov-21-G) | Potency (Tov112D)

COc1cc(O)cc(OC2OC(CO)C(O)C(O)C2O)c1 (stereo not given)
inactive: Potency (C33A) | Potency (CAOV3) | Potency (CASKI) | Potency (Es-2) | Potency (HeLa) | Potency (Hek293T) | Potency (JEG-3) | Potency (OV90) | Potency (PA-1) | Potency (SKOV3) | Potency (Tov-21-G) | Potency (Tov112D)

O=C(NCCCN1CCC2(CC1)OCc1ccccc12)[C@H]1CCCN1Cc1ccccc1
inactive: Potency (C33A) | Potency (CAOV3) | Potency (CASKI) | Potency (Es-2) | Potency (HeLa) | Potency (Hek293T) | Potency (JEG-3) | Potency (OV90) | Potency (PA-1) | Potency (SKOV3) | Potency (Tov-21-G) | Potency (Tov112D)

CC(CCC1(O)OC2CC3C4CC=C5C[C@@H](O[C@@H]6O[C@H](CO)[C@@H](O[C@@H]7O[C@@H](C)[C@H](O)[C@@H](O)[C@H]7O)[C@H](O)[C@H]6O[C@@H]6O[C@@H](C)[C@H](O)[C@@H](O)[C@H]6O)CC[C@]5(C)C4CC[C@]3(C)[C@@]2(O)[C@@H]1C)CO[C@@H]1O[C@H](CO)[C@@H](O)[C@H](O)[C@H]1O (stereo not given in full)
active: Potency (CAOV3) 1000 nM
inactive: activity change, negative = cytotoxicity (C33A) -5.46% [at 11.6 µM] | activity change, negative = cytotoxicity (CASKI) 14.6% [at 11.6 µM] | activity change, negative = cytotoxicity (Es-2) 10.8% [at 11.6 µM] | activity change, negative = cytotoxicity (HeLa) 4.9% [at 11.6 µM] | activity change, negative = cytotoxicity (Hek293T) 7.85% [at 11.6 µM] | activity change, negative = cytotoxicity (JEG-3) 5.47% [at 11.6 µM] | activity change, negative = cytotoxicity (OV90) 3.45% [at 11.6 µM] | activity change, negative = cytotoxicity (PA-1) 19.4% [at 11.6 µM] | activity change, negative = cytotoxicity (SKOV3) 2.43% [at 11.6 µM] | activity change, negative = cytotoxicity (Tov-21-G) 0.779% [at 11.6 µM] | activity change, negative = cytotoxicity (Tov112D) -0.117% [at 11.6 µM]

C=C1C(=O)OC2C3=C(C)C(=O)CC3C(C)CC(O)C12 (stereo not given)
inactive: Potency (C33A) | Potency (CAOV3) | Potency (CASKI) | Potency (Es-2) | Potency (HeLa) | Potency (Hek293T) | Potency (JEG-3) | Potency (OV90) | Potency (PA-1) | Potency (SKOV3) | Potency (Tov-21-G) | Potency (Tov112D)

CC1(C)CC[C@]2(C(=O)O)[C@H](O)C[C@]3(C)C(=CCC4[C@@]5(C)CC[C@H](O[C@@H]6O[C@H](CO[C@@H]7OC[C@H](O)[C@H](O)[C@H]7O[C@@H]7OC[C@H](O)[C@H](O)[C@H]7O)[C@@H](O)[C@H](O)[C@H]6O)C(C)(C)C5CC[C@]43C)[C@@H]2C1 (stereo not given in full)
inactive: activity change, negative = cytotoxicity (C33A) 3.19% [at 11.6 µM] | activity change, negative = cytotoxicity (CAOV3) 6.12% [at 11.6 µM] | activity change, negative = cytotoxicity (CASKI) -7.68% [at 11.6 µM] | activity change, negative = cytotoxicity (Es-2) -0.336% [at 11.6 µM] | activity change, negative = cytotoxicity (HeLa) -1.57% [at 11.6 µM] | activity change, negative = cytotoxicity (Hek293T) -1.34% [at 11.6 µM] | activity change, negative = cytotoxicity (JEG-3) 14% [at 11.6 µM] | activity change, negative = cytotoxicity (OV90) 2.79% [at 11.6 µM] | activity change, negative = cytotoxicity (PA-1) 4.95% [at 11.6 µM] | activity change, negative = cytotoxicity (SKOV3) 13.8% [at 11.6 µM] | activity change, negative = cytotoxicity (Tov-21-G) 4.39% [at 11.6 µM] | activity change, negative = cytotoxicity (Tov112D) 15.2% [at 11.6 µM]

Source: PubChem BioAssay (NCATS)
